Bioassay records from PubChem.
A selection: hits, their analogues and other compounds. The true share with any hit is near 1.3%.
USP1-UAF1 inh = blocks the human USP1/UAF1 deubiquitinase complex; O94782; recombinant USP1/UAF1, Ub-Rhodamine cleavage fluorescence; Potency, µM (series often up to 57.1 µM), for the others: at the top dose activity change, negative = inhibition, actives largely listed as inhibitors; 390,000 tested, 0.23% active; AID 743255; note: % is set by controls: 0 for no effect and ±100 for the full control effect; nearly all actives have a fitted effect of over 60% in size
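Step one: compound is pinned into 1nM USP1/UAF1 in HEPES pH 7.8 buffer with TCEP. Step two: 15 min room-temperature incubation. Step three: Ub-Rho (150nM final) starts cleavage, tracked by fluorescence over six one-minute reads.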
EPAC2 ag = agonists of human EPAC2 (RAPGEF4); 360,000 tested, 0.079% active; EPAC2 activation, biochemical qHTS; response scale: 100% = 6.5 mM cAMP response; Potency, µM (highest dose often 154 µM), for the others: at the top dose activation, hits mostly activators; note: nearly all actives have a fitted effect of over 50% in size
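Compounds were titrated in qHTS against a Rap1B-BODIPY-GDP (250 nM) complex with EPAC2 (100 nM) and GDP (50 uM). BODIPY-GDP release tracked at 480/540 nm over 30 min at room temperature, normalized to 6.5 mM cAMP.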
EPAC1 antag = antagonists of human EPAC1; EPAC1 GEF assay, Rap1b-BODIPY-GDP exchange fluorescence; Potency, µM (highest dose often 115 µM), without a hit: at the highest dose activity change, negative = inhibition, hits mostly inhibitors; 360,000 tested, 0.14% active; AID 720709;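 note: plate controls were vehicle for no effect and positive control for full effect; nearly all actives have a fitted effect of over 50% in size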
Target sequence (O95398 whole entry, looked up): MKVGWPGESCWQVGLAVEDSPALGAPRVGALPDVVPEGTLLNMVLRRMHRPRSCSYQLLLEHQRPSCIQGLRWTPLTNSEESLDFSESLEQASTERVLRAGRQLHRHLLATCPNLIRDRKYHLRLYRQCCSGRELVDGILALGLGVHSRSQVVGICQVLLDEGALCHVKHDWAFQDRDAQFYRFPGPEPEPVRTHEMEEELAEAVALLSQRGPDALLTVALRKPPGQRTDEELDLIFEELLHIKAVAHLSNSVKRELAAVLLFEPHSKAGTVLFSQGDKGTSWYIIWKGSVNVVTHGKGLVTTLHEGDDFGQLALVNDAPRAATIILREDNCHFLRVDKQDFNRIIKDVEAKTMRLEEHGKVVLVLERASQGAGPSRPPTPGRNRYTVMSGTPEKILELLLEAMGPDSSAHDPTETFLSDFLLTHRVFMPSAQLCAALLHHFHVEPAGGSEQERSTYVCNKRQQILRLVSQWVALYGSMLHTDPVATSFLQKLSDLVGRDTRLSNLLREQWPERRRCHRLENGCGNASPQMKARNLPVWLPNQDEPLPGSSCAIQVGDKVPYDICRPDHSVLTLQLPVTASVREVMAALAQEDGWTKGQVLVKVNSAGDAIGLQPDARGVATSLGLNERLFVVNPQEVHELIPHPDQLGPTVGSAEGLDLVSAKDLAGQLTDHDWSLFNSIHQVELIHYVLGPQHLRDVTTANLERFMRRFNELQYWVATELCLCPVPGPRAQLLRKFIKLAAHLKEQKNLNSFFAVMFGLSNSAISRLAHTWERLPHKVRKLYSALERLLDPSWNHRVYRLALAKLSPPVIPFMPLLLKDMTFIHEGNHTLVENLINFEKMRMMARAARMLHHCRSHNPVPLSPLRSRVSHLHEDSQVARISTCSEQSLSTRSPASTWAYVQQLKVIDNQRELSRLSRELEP
12-LOX inh = blocks human arachidonate 12S-lipoxygenase. 580,000 tested, 1.1% active. P18054. purified 12hLO, xylenol orange hydroperoxide absorbance. Potency, µM (doses to about 108 µM), for the others: top-dose activity change, negative = inhibition, usual class: inhibitors; note: % is set by controls: 0 for no effect and ±100 for the full control effect
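Purified human 12hLO (150 nM final) in 25 mM Hepes, 0.01% Triton X-100, pH 7.0 was preincubated 15 min at room temperature with compound. Then 40 uM arachidonic acid was added, 30 min. Hydroperoxide was read by Fe-XO absorbance ratio 573/405 nm.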
EPAC1 ag = activates human EPAC1 exchange factor | O95398 | EPAC1 agonist qHTS, biochemical assay; response scale: 100% = response to 6.5 mM cAMP | Potency, µM (titrated, usually from 154 µM), inactives show top-dose activation, hits mostly activators | 360,000 tested, 0.073% active | AID 720707; note: nearly all actives have a fitted effect of over 60% in size
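EPAC1 100 nM, Rap1B–BODIPY-GDP 250 nM, unlabeled GDP 50 uM; compound titration; 5 min RT; kinetic read ex480/em540 at 5-min intervals ×30 min; data normalized to 6.5 mM cAMP agonist control.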
EPAC2 antag = antagonists of human EPAC2; Q8WZA2; EPAC2 GEF exchange of Rap1B-BODIPY-GDP, fluorescence; Potency, µM (top dose mostly 114 µM), without a hit: at the highest dose activity, negative = inhibition, usual class: inhibitors; 360,000 tested, 0.18% active; AID 720708; note: % is set by controls: 0 for no effect and ±100 for the full control effect; nearly all actives have a fitted effect of over 45% in size
* marks the source's active call; other numbers are inactive results; ? = inconclusive; . = no result shown; ! = a repeat was not active; [ ] = remark or other dose. Calls come from the whole dose curve; as a rule, active = well fitted curve in the direction sought with a large enough effect; inconclusive = small, poorly fitted or top-dose-only effect, or another doubt; inactive = no such curve, though single readings can be large; an effect the other way counts as inactive or inconclusive. Potency is the fitted concentration of half-maximal effect.

SMILES | USP1-UAF1 inh | EPAC2 ag | EPAC1 antag | 12-LOX inh | EPAC1 ag | EPAC2 antag
Cc1cc(C)c2c(N)c(C(=O)NN3CC(=O)N(c4cccc(Cl)c4)CC3=O)sc2n1 | -15% | 0% | 1% | 0% | -4% | 23%
COc1ccc(Cl)cc1C(=O)N1CCN(C(=O)c2nnn3c2COC(c2ccccc2)C3)CC1 (centres undefined) | . | . | . | 9% | . | .
N#Cc1c(-c2ccccc2)nc(SCC(=O)Nc2ccc(OC(F)(F)Cl)cc2)[nH]c1=O | ? | -6% | ? | ? | -5% | 35µM*
COc1ccc(S(=O)(=O)Nc2ccc(OCC(=O)O)cc2)c2ccccc12 | -9% | 7% | -15% | -48% | 8% | 89µM*
Cc1cc(Cl)cc2c(C=O)c(C(C)(C)C)[nH]c12 | . | . | . | 13% | . | .
Cc1noc(C)c1-c1nc(N2CCOCC2)c2ccccc2n1 | . | . | . | 40µM* | . | .
O=C(C1CCCN(Cc2ccccc2F)C1)N1CCc2ccccc2C1 (centres undefined) | -18% | ? | 10% | 0% | 17% | 1%
O=C(O)c1cccc(-n2cccc2/C=C2/NC(=O)N(c3ccc(Cl)cc3)C2=O)c1 | ? | -1% | ? | 7.9µM* | 15% | -22%
O=C(c1ccc(OCCN2CCCCC2)cc1)c1c(-c2ccc(O)cc2)sc2cc(O)ccc12 | ? | 7% | -3% | 14µM*! | -14% | 2%
CCOC(=O)N1CCN(CC(=O)Nc2oc3ccccc3c(=O)c2-c2ccc(Cl)cc2)CC1 | . | . | . | -6% | . | .
O=C(O)CC(Sc1n[nH]c(=S)s1)C(=O)O (centres undefined) | -23% | 2% | -3% | 2µM* | 5% | -1%
FC(F)Oc1ccc(NC(=S)NCc2ccccc2)cc1 | -5% | -1% | -4% | ? | 7% | -3%
CNC(=O)[C@@H](C1CCCCC1)N1CCC[C@H]1C(=O)N1CCN(CCOC)CC1 | . | . | . | 16µM* | . | .
CC(C)CCC(C)NC(=O)c1nccnc1N (centres undefined) | . | . | . | 8% | . | .
Cc1ccc(C(=O)c2sc(Nc3cccc(Cl)c3C)nc2N)cc1 | . | . | . | 28µM* | . | .
S=C(NC(=NCc1ccccc1)c1ccccc1)Nc1ccccc1 | . | . | . | 14µM* | . | .
COc1ccc(C(=O)C(C)C(=O)c2ccc(OC)cc2)cc1 | . | . | . | -29% | . | .
CSc1ccccc1NC(=O)/C=C/c1ccncc1 | . | . | . | -1% | . | .
COC1=C(OC)C(=O)c2ccccc2C1=O | . | . | . | -6% | . | .
O=C(O)CCCN1C(=O)/C(=C\c2ccc(-c3nc4ccccc4s3)o2)SC1=S | ? | -7% | -9% | 40µM* | 1% | 3%
O=C(Nc1ccccc1O)c1ccc2c(c1)C(=O)N(N1C(=O)c3ccccc3C1=O)C2=O | -6% | 0% | 11% | -8% | -5% | 1%
COc1ccc(C(=O)Oc2ccccc2OC)cc1Br | . | . | . | -25% | . | .
CCCCCNC(=O)c1cc(-c2ccc(OC)cc2)nc2ccccc12 | . | . | . | 32µM* | . | .
COc1ccc2c(=O)cc(-c3ccc(C)cc3)oc2c1 | . | . | . | 0% | . | .
O=C1c2ccccc2-c2onc3c(N4CCN(C5CCCCC5)CC4)cc(NCCO)c1c23 | 16µM* | . | . | -3% | . | .
SMILES | USP1-UAF1 inh | EPAC2 ag | EPAC1 antag | 12-LOX inh | EPAC1 ag | EPAC2 antag
CCn1c2ccccc2c2cc(CN3CCN(Cc4ccccc4F)CC3)ccc21 | -20% | . | . | 28µM* | . | .
O=C(CSc1nc2ccccc2o1)N/N=C/c1ccc(O)c(O)c1 | 1% | 10% | 50µM* | ? | 3% | -11%
CC(C)C1C(C#N)=C(N)OC2=C1C(=O)CC(C)(C)C2 (centres undefined) | . | . | . | -1% | . | .
NC(=O)c1ccsc1NC(=O)COC(=O)/C=C/c1ccc([N+](=O)[O-])cc1 | -11% | 8% | 8% | 3% | 7% | -2%
Cc1cc(N2C(=O)CC(N3CCN(c4ccc(C(=O)c5cccs5)cc4)CC3)C2=O)no1 (centres undefined) | 2% | 20% | -21% | 32µM* | 16% | -3%
O=C(NC1CCCC1)c1cc(Sc2cccc(Cl)c2)nc2ccccc12 | . | . | . | -3% | . | .
COc1ccccc1Oc1ccnc2cc(Cl)ccc12 | -11% | 6% | -17% | -13% | -1% | 40µM*
CC(=O)c1c(C)[nH]c(C(=O)C(C)Sc2ccc(F)c(Cl)c2)c1C (centres undefined) | . | . | . | 45µM* | . | .
COc1ccc(-c2cccc(COc3cnc4c(ccn4CC(=O)O)c3)c2)c(C)c1 | . | . | . | 45µM* | . | .
O=C(NC1CCCCC1)N1CCC(c2nnc3n2CCNC3)CC1 | . | . | . | 13µM* | . | .
O=c1c(-c2cccs2)nc2ccccc2n1C(c1ccccn1)c1nc2ccccc2[nH]1 (centres undefined) | . | 2% | -6% | 40µM* | 9% | 2%
Cc1ccc(Nc2nc(N3CCCC3)nc3nccnc23)c(C)c1 | . | . | . | 2% | . | .
Cc1cc(C)c2c(=O)n(CC(=O)Nc3ccc(Br)c(C)c3)sc2n1 | 0% | 13% | -3% | -106% | 3% | -6%
Cc1nn(C)c2c1c(-c1ccccc1)cc(=O)n2CC(=O)NC(C)c1ccccc1 (centres undefined) | -27% | . | . | 45µM* | . | .
Cc1ccccc1CN1CCNC(=O)C1CC(=O)NC1CCCCCCC1 (centres undefined) | -25% | -25% | -29% | -22% | -11% | -5%
COc1cc(/C=C/C(=O)Oc2ccc3c(c2)OCO3)cc2c1OCCO2 | . | . | . | 11% | . | .
COc1ccc(CNC(=O)COC(=O)c2cc(C)nc3ccccc23)cc1 | -5% | -4% | -7% | -60% | 9% | 8%
CC(=O)Nc1ccc(-n2cc(-c3ccccc3)[nH]c2=S)cc1 | -9% | 15% | ? | 28µM* | 3% | -11%
CC(=O)c1ccc(NS(=O)(=O)c2cccc(C(=O)Nc3ccccc3C(=O)O)c2)cc1 | -22% | 6% | -22% | 32µM* | -2% | -11%
CCC(=O)N(C)/C=C1\Sc2ccccc2C1=O | -13% | -7% | -3% | ? | 3% | -12%
CCN(C(=O)c1cc2sc3ccccc3c2s1)c1ccccc1 | . | . | . | 7.9µM* | . | .
CN1CC=C2C(C#N)=C(N)C(C#N)(C#N)[C@H](c3cccs3)[C@H]2C1 | ? | 16% | -8% | . | 21% | -4%
Cc1ccc(C(=O)Nc2cccc(-c3nc4ccccc4s3)c2C)cc1 | . | . | . | -21% | . | .
